Reference: PubChem BioAssay (NCI)
About 83,000 compounds went through this panel and 20% of them were active in at least one assay; those are over-represented in the sample as a whole.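 Each cell line was grown in a 96-well plate and treated with one concentration of compound for 48 hours. Values below 10 were considered active.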 The source made the active and inactive calls.

Tested on: HL-60(TB) leukemia
Experiment: NCI-60 one-dose screen, 48 h (100 = growth as untreated, 0 = no growth, -100 = all killed)
Details: 10 µM unless noted

Row | SMILES | growth
1 | CC/C(=C(\c1ccc(Cl)cc1)c1ccc(OCCN2CCCCC2)cc1)c1ccc(O)cc1 | -40.4% (active)
2 | O=c1cc(CNc2cc(F)cc(F)c2)c2ccc(I)cc2[nH]1 | -32.6% (active)
3 | COC(=O)c1c(C(=O)OC)c2ccc3c4ncccc4ccc3n2c1C(=O)c1ccc(C)cc1 | 91.8% (inactive)
4 | O=C(CCl)Oc1ccc([N+](=O)[O-])cc1 | 107% (inactive)
5 | CC/C(=C(/c1ccc(O)cc1)c1ccc(OCCN2CCCCCC2)cc1)c1ccc(Cl)cc1 | 53.9% (inactive)
6 | C=CC(=O)N1CCC[C@@H](n2nc(-c3ccc(Oc4ccccc4)cc3)c3c(N)ncnc32)C1 | 82.5% (inactive)
7 | O=C(CCc1nnc2sc(Cc3ccccc3Cl)nn12)c1nc2ccccc2[nH]1 | 104% (inactive)
8 | O=C(N/N=C/c1ccncc1)c1ccccc1Nc1cccc(C(F)(F)F)c1 | 77.7% (inactive)
9 | Cn1cc(-c2nc(-c3c[nH]c4ncccc34)cs2)c2cc(Cl)ccc21 | 55.8% (inactive)
10 | Cc1ccc(-c2nn(C)c(=O)c3noc(-c4ccc(C)cc4)c23)cc1 | 29.3% (inactive)
11 | N=C1CCC(=N)c2c1c(O)c1ccccc1c2O | 129% (inactive)
12 | O=C([C@@H](COCc1ccccc1)N1C(=O)[C@@H](N2C(=O)OC[C@@H]2c2ccccc2)[C@H]1/C=C/c1ccccc1)N1CCC(CCN2CCCCC2)CC1 | 64.5% (inactive)
13 | Cc1cc2c(-c3nc4ccccn4c3NC34CC5CC(CC(C5)C3)C4)c(O)c(O)cc2c(O)c1-c1c(C)cc2c(-c3nc4ccccn4c3NC34CC5CC(CC(C5)C3)C4)c(O)c(O)cc2c1O | 5.04% (active)
